IDE inh – human IDE inhibitors in live cells, primary screen, fluorescence polarization, HEK cells, FAbetaB substrate | AID 434962, 2010 | Insulin-degrading enzyme (Homo sapiens), P14735 | FAbetaB cleavage | inhibition, % at 5.59 µM | hit rate 0.41% among 320,000;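 active = percent inhibition above the average of all tested compounds plus 3 SD, set per screening campaign, cut at about 16% in these data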;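 also: IDE supplied by intact live HEK cells; FP after avidin binding of uncleaved biotin substrate so inhibition keeps polarization high; 0% = DMSO wells and 100% = 60 µM reference IDE inhibitor Ii1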
TLR4-MyD88 BLA – inhibitors of TLR4-MyD88 association in cells, primary screen, cell-based, HeLa CL3-4, BLA complementation, FRET ratio; Toll-like receptor 4 (Homo sapiens) + Myeloid differentiation primary response protein …; HeLa CL3-4 TLR4/MyD88 BLA complementation; inhibition, % at 8.4 µM; hit rate 0.18% among 200,000; in the data active = inhibition above about 25%;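 also: 0% = vehicle and 100% = reference inhibitor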
Target sequence (O00206 whole entry, looked up): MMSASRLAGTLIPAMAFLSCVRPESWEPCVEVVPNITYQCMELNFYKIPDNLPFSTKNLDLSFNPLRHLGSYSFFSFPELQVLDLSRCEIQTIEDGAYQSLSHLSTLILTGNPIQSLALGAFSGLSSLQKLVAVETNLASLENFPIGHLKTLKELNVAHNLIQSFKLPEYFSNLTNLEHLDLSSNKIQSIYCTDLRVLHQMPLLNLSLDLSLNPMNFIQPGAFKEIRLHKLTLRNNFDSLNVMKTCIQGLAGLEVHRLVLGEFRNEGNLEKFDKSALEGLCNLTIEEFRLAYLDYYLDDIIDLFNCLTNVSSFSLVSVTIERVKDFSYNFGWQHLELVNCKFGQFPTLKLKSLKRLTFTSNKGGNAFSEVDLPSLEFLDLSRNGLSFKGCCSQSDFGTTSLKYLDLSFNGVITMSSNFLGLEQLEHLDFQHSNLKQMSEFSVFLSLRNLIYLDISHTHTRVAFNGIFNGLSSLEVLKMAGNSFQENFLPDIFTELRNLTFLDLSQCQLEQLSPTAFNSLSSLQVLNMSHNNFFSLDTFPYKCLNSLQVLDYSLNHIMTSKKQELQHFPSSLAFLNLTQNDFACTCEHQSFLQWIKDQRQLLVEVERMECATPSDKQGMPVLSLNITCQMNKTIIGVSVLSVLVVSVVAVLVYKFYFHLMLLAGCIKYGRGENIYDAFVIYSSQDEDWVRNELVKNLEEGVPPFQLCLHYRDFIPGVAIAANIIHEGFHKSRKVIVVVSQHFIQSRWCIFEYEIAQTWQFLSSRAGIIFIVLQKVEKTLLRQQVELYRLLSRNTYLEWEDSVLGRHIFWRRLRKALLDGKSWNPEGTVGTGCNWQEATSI
Target sequence (Q99836 whole entry, looked up): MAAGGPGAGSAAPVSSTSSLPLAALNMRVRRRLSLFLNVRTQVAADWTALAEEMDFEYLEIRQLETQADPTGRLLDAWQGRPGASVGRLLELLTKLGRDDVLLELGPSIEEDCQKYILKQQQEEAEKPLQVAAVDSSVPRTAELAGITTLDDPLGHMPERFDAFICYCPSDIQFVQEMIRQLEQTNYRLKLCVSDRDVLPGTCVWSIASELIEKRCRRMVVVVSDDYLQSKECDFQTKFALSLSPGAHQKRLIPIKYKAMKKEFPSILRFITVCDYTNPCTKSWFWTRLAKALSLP
TLR9-MyD88 inh – inhibitors of TLR9-MyD88 association in cells, primary screen, cell-based, CHO, BLA complementation, fluorescence. inhibition, % at 4.98 µM. hit rate 0.21% among 340,000. CCF4 FRET ratio. Toll-like receptor 9 (Homo sapiens) + Myeloid differentiation primary response protein …;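 active = inhibition above the mean over all tested compounds plus 3 SD, cut at about 21% in these data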;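 also: 0% = DMSO only wells and 100% = clavulanate BLA inhibitor control wells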
NOD2 RIPK2 PPI – NOD2-RIPK2 binding disruptors in cells, primary screen, fluorescence, CHO cells, BLA complementation | Receptor-interacting serine/threonine-protein kinase 2 (Homo sapiens), O43353 | CCF4 ratio | inhibition, % at 4.98 µM | hit rate 0.38% among 360,000 | AID 624267, 2012; in the data active = inhibition above about 21%;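 also: 0% = vehicle only and 100% = reference blocker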
IDE cell activ – human IDE activators in live cells, primary screen, fluorescence polarization, HEK cells, FAbeta-B substrate; FAbeta-B cleavage; 0% vehicle, 100% cell-free pure enzyme wells; hit rate 0.073% among 340,000; AID 493087, 2011; activation, % at 5.96 µM;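 active = activation above the mean of all tested compounds plus 3 SD, set per screening campaign, cut at about 17% in these data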
TLR4-MyD88 conf – TLR4-MyD88 association inhibitors, retest, confirmation, cell-based, HeLa CL3-4, BLA complementation, FRET ratio; hit rate 50% among 350; CCF4 FRET ratio; shares compounds with TLR4-MyD88 BLA; inhibition, % at 8.4 µM; AID 941, 2007;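 active = mean inhibition across three repeat runs above about 25% carried over from the earlier screen, limit read from the data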;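 also: plate controls were DMSO only for no effect and clavulanic acid blocking BLA at full dose for full effect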
BLA inh HeLa – counter-screen for TLR4-MyD88 inhibitors: beta-lactamase reporter inhibitors; shares compounds with TLR4-MyD88 BLA; hit rate 63% among 350; inhibition, % at 8.4 µM; HeLa BLA reporter, CCF4 FRET ratio;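 active = mean inhibition over three repeats above about 26% taken from the earlier screen, limit read from the data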;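 also: HeLa cells stably expressing beta-lactamase reporter as counterscreen for TLR4-MyD88 inhibitors; 0% = DMSO and 100% = clavulanic acid full inhibition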
TLR9-MyD88 cf – TLR9-MyD88 association inhibitors, retest, confirmation, cell-based, CHO, BLA complementation, fluorescence, triplicate | shares compounds with TLR9-MyD88 inh | CCF4 FRET ratio | inhibition, % at 4.98 µM | hit rate 51% among 680 | AID 540250, 2011;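 active = mean inhibition across three repeats above about 21% taken from the earlier screen, limit read from the data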;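 also: blue over green emission ratio reports constitutive TLR9 MyD88 association via BLA complementation; 0% = DMSO vehicle wells and 100% = clavulanate BLA inhibitor wells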
BLA counter-1 – beta-lactamase reporter inhibitors in CHO cells, artefact control for TLR9-MyD88 binding inhibitor project, cell-based, fluorescence; shares compounds with TLR9-MyD88 inh; CHO-BLA cells, CCF4 FRET ratio, BLA reporter; inhibition, % at 4.98 µM; hit rate 7% among 680; AID 540251, 2011;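 active = mean inhibition above a 50% cutoff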;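 also: counterscreen of TLR9-MyD88 hits on CMV-driven BLA in CHO-K1 cells; 0% = DMSO alone and 100% = clavulanate blocking BLA; higher means less blue over green ratio so more BLA blockade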
TLR9 CHO tox – CHO cell viability loss – luminescence, single concentration, cytotoxicity control for TLR9-MyD88 binding inhibitor project; inhibition, % at 4.98 µM; TLR9-MyD88 CHO cells cytotoxicity; hit rate 39% among 680; shares compounds with TLR9-MyD88 inh; in the data active = inhibition above about 11%
NOD2-RIPK2 conf – NOD2-RIPK2 binding disruptors, retest, confirmation, fluorescence, CHO cells, BLA complementation, triplicate | shares compounds with NOD2 RIPK2 PPI | inhibition, % at 4.98 µM | hit rate 70% among 1,200 | AID 624370, 2012 | CCF4 FRET;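 active = mean inhibition across replicates above a set limit taken from the earlier primary screen, cut at about 21% in these data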;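 also: 0% = DMSO-only wells and the high end = clavulanate BLA-blocked wells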
BLA counter-2 – counter-screen for NOD2-RIPK2 interaction inhibitors: BLA reporter | CHO BLA reporter, CCF4 FRET ratio, counterscreen | inhibition, % at 4.98 µM | hit rate 57% among 1,200 | shares compounds with NOD2 RIPK2 PPI;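 active = mean inhibition above the low-control mean inhibition plus three low-control SD, cut at about 11% in these data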;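 also: 0% = DMSO only wells and 100% = clavulanate high control wells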
Active calls of the source: *; / = no result given. Shown are actives, neighbours in structure and some others; about 0.86% of the full set was active somewhere.

SMILES	IDE inh	TLR4-MyD88 BLA	TLR9-MyD88 inh	NOD2 RIPK2 PPI	IDE cell activ	TLR4-MyD88 conf	BLA inh HeLa	TLR9-MyD88 cf	BLA counter-1	TLR9 CHO tox	NOD2-RIPK2 conf	BLA counter-2
CCNC(=S)Nc1ccc2c(c1)c(=O)n(C)n2Cc1cccc(C(F)(F)F)c1	/	/	/	-8.8	/	/	/	/	/	/	/	/
Cc1ccc(-c2cc(-c3ccccc3)c3c(N)c(S(C)(=O)=O)sc3n2)cc1	0.6	28.0*	45.9*	35.3*	1.0	30.6*	50.4*	/	/	/	62.0*	70.8*
CCc1ccc2c(c1)C1(NN=C(c3cccc4ccccc34)S1)C(=O)N2 (stereo not drawn)	1.5	31.4*	26.5*	29.9*	-1.5	2.9	28.5*	/	/	/	4.3	7.5
Cc1ccc(OCc2occc2C(=O)O)cc1	/	/	-7.0	-13.6	4.6	/	/	/	/	/	/	/
Cc1cc(C)c2c(N)c(S(=O)(=O)Cc3ccccc3)sc2n1	-2.0	-5.6	-6.5	2.9	-0.4	/	/	/	/	/	/	/
CCc1cc2c(=O)c(-c3nc4ccccc4n3C)c(COCC(=O)O)oc2cc1OC(=O)C(C)(C)C	8.7	43.5*	48.9*	0.6	7.5	-6.5	12.7	1.5	-0.1	2.7	/	/
Cc1c(Cl)cccc1NC(=S)NCc1ccccc1	4.1	-11.9	-4.4	-3.2	2.1	/	/	/	/	/	/	/
Cc1ccc(Cn2nc3c4cc(F)ccc4n(Cc4ccc(F)cc4)cc-3c2=O)cc1	/	/	-0.6	1.7	6.7	/	/	/	/	/	/	/
CCC(=O)c1ccc(/C=C/c2nc3ccccc3n2C)o1	0.2	50.1*	42.9*	57.6*	4.8	46.7*	65.0*	30.9*	39.1	0.6	62.9*	64.5*
N#Cc1ccc(/C=C\c2nccc3c2[nH]c2ccccc23)cc1	2.8	32.9*	20.9*	26.2*	-0.1	17.8	53.7*	17.9	35.7	13.0*	37.0*	56.0*
Cc1cccc2cc3c(N)c(C(=O)Nc4ccc(N5CCOCC5)cc4)sc3nc12	-2.6	14.6	3.0	2.8	-14.3	/	/	/	/	/	/	/
COc1ccc(N2C(=O)CC(N3CCOCC3)C2=O)cc1 (stereo not drawn)	4.7	3.2	5.7	5.1	1.7	/	/	/	/	/	/	/
Cc1ccsc1/C=N/NC(=O)c1nnn(-c2nonc2N)c1-c1ccccc1	2.8	/	-0.1	0.1	-6.9	/	/	/	/	/	/	/
COc1ccccc1NS(=O)(=O)c1cc([N+](=O)[O-])ccc1N/N=C/c1c[nH]c2ccccc12	2.1	39.4*	48.8*	3.8	-0.2	26.5*	55.5*	44.9*	44.0	2.7	/	/
O=S1(=O)CC(N2CCC(Cc3ccccc3)CC2)CN1C1CCCC1 (stereo not drawn)	/	/	/	5.2	/	/	/	/	/	/	/	/
O=C1c2cccc3c(O)ccc(c23)C(=O)N1Cc1ccccc1	-16.0	32.4*	26.1*	41.6*	58.6*	11.3	33.9*	/	/	/	46.4*	56.0*
O=C1c2cccc3c([N+](=O)[O-])ccc(c23)C(=O)N1c1ccccn1	1.7	91.5*	81.4*	89.8*	-7.5	90.7*	114.5*	64.9*	85.3*	99.0*	92.7*	86.7*
Clc1ccc(-c2nc3cnccn3c2NC2CCCC2)cc1	4.6	32.1*	23.9*	25.3*	3.4	10.0	21.7	14.7	15.5	-1.2	34.2*	34.3*
O=c1oc2ccccc2n1CCc1ccccc1	1.6	-7.3	-12.9	-4.1	3.3	/	/	/	/	/	/	/
Cc1ccc(N(CC(=O)NC2CCCCC2C)S(=O)(=O)c2c(C)nn(C)c2C)cc1 (stereo not drawn)	3.0	/	2.1	-6.0	6.3	/	/	/	/	/	/	/
O=S(=O)(c1ccc(NC(=S)N/N=C/c2c3ccccc3cc3ccccc23)cc1)N1CCOCC1	7.4	38.5*	3.7	22.2*	-4.5	18.7	42.5*	/	/	/	49.5*	53.2*
CN1CCCc2cc3c(C(F)(F)F)cc(=O)oc3nc21	3.3	39.4*	46.6*	34.7*	9.8	36.5*	65.9*	37.7*	45.2	6.9	69.1*	72.7*
O=Cc1s/c(=N\S(=O)(=O)c2ccccc2)n(CCCCl)c1Cl	/	30.1*	37.0*	85.3*	-5.7	28.4*	1.7	42.1*	7.6	96.2*	96.2*	36.2*
O=[N+]([O-])c1ccc(N/N=C/c2c[nH]c3ccccc23)cc1	4.0	40.1*	44.1*	36.5*	3.4	28.4*	52.5*	29.0*	24.0	8.8	45.8*	47.2*
COCCn1c(SCC(=O)NC(=O)NC2CCCCC2)nc2ccccc2c1=O	-1.3	/	-14.5	-4.5	1.8	/	/	/	/	/	/	/
CCC(Oc1ccccc1F)C(=O)Nc1ccc2c(c1)n(C)c(=O)n2C (stereo not drawn)	/	/	-7.3	4.5	3.5	/	/	/	/	/	/	/
C=C1C(=O)[C@]23C[C@H]1CCC2[C@]1(C)C(=O)CC[C@@](C)(C(=O)O)C1C[C@@H]3O (stereo partly drawn)	/	/	/	2.5	/	/	/	/	/	/	/	/
Cc1nn(C)c(C)c1N1C(=O)c2cccc3c(Br)ccc(c23)C1=O	6.8	65.7*	48.3*	56.0*	-5.9	52.4*	92.1*	28.6*	32.7	5.8	51.3*	42.3*
C/C(=N\Nc1ccc([N+](=O)[O-])cc1)c1ccc(O)cc1	8.6	38.4*	/	29.4*	/	20.3	44.1*	/	/	/	42.4*	47.8*
CCCNC(=O)COC(=O)c1ccccc1C(=O)c1ccc(Cl)c([N+](=O)[O-])c1	-1.8	26.0*	16.8	38.3*	2.5	24.4	6.7	/	/	/	62.0*	11.2*
